We go through 9 compounds from PubChem BioAssay (Tox21).

Assay [1] can be described thus: Caspase-3/7 induction in HepG2 cells by small molecules, qHTS assay (AID 1346978). Also: nearly all actives have a fitted effect of over 15% in size. The method, boiled down: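 Wild-type HepG2 cells, 2,000/well, settled 5 hr at 37 C and 5% CO2, then compound-treated for 17 hr; caspase-3/7 activity read by luminescent Caspase-Glo 3/7 after 30 min at room temperature.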
In general terms: Quantitative high-throughput screening tests each substance at several concentrations.

Assay [2] in a line: Caspase-3/7 induction in CHO-K1 cells by small molecules, qHTS cell viability counter screen (AID 1346979). Also: nearly all actives have a fitted effect of over 35% in size. Also: potency is read from the fitted curve at half-maximal effect. The essentials:
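CHO-K1 wt, 1,500 cells/well; 5hr pre-incubation 37C/5% CO2; compound pin transfer (DMSO); 16hr exposure; CellTiter-Fluor added, 1hr, fluorescence read.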

A short description of assay [3]: Caspase-3/7 induction in CHO-K1 cells by small molecules, qHTS assay (AID 1346980). Also: nearly all actives have a fitted effect of over 15% in size. The method, boiled down:
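Wild-type CHO-K1 cells exposed to compounds for 17hr at 37 C, 5% CO2. Caspase-3/7 activity then measured by Caspase-Glo 3/7 luminescence after 30min at room temperature.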

The target of assay [4] is Nuclear receptor subfamily 1 group I member 2 (Homo sapiens) (UniProt O75469). The experiment in a line: Human pregnane X receptor (PXR) small molecule agonists, qHTS assay (AID 1346982). Also: nearly all actives have a fitted effect of over 35% in size. The method, boiled down: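 Agonist mode qHTS: PXR-Luc HepG2 cells plated 5 hr before DMSO-dissolved compounds were pinned in, cultured 24 hr at 37 C, 5% CO2; ONE-Glo luminescence readout.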
Chain of Nuclear receptor subfamily 1 group I member 2 (Homo sapiens) (O75469 whole entry, looked up): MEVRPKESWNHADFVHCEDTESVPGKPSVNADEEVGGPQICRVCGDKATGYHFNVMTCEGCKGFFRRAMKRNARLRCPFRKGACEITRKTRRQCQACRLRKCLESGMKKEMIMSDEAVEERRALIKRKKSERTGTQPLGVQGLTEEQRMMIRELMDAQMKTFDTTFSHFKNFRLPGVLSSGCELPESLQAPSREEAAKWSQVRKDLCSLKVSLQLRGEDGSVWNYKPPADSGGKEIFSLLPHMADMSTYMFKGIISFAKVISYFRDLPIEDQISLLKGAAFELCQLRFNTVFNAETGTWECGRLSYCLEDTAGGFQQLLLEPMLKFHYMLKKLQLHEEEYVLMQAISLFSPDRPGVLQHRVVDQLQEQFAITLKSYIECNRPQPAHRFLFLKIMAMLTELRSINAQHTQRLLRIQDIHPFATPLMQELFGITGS

In assay [5] the target is Acetylcholinesterase (Homo sapiens) (UniProt P22303). Briefly: Acetylcholinesterase (AChE) small molecule antagonists: colormetric cell-based qHTS assay (AID 1347395; calls by dose curve; also: nearly all actives have a fitted effect of over 30% in size). The method, boiled down:
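SH-SY5Y cells; cpd 30 min 37 C; + DTNB/acetylthiocholine, 90 min 37 C; colorimetric thiocholine read; qHTS.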

Assay [6] shares this target. Briefly: Acetylcholinesterase (AChE) small molecule antagonists: enzyme-based qHTS assay (AID 1347397; calls by dose curve; also: nearly all actives have a fitted effect of over 55% in size). To be noted: Potency: AChE enzyme activity inhibition. The method, boiled down: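 Recombinant human AChE (50 mU/mL) preincubated with compound 30 min at room temperature; acetylthiocholine plus DTNB then added, and thiocholine formation read colorimetrically after 10 min at room temperature. DMSO served as vehicle control.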

For assay [7] the target is unchanged. Briefly: Acetylcholinesterase (AChE) small molecule antagonists: fluorescence cell-based qHTS assay (AID 1347398; calls by dose curve; also: nearly all actives have a fitted effect of over 50% in size). To be noted: Potency: AChE activity. The essentials: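 SH-SY5Y cells (2000/well), attached overnight, incubated with compound 30 min at 37 C. Acetylthiocholine plus Thiolite Green then added for 40 min at room temperature. Thiocholine fluorescence (Ex/Em 490/520 nm) reports cellular AChE activity.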

Assay [8] shares this target. The experiment in a line: Acetylcholinesterase (AChE) small molecule antagonists: enzyme-based qHTS assay with human liver microsomes (AID 1347399; calls by dose curve; also: nearly all actives have a fitted effect of over 60% in size). To be noted: Potency: qHTS inhibition. The essentials:
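Recombinant human AChE (50 mU/mL in the enzyme mix) and human liver microsomes (0.25 mg/mL final) were preincubated with compound and NADPH (0.25 mg/mL final) for 30 min at 37 C. Acetylthiocholine/DTNB was then added; thiocholine was read colorimetrically after 10 min at room temperature.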

The target of assay [9] is Cytochrome P450 2D6 (Homo sapiens) (UniProt P10635). The experiment in a line: Cytochrome P450 Family 2 Subfamily D Member 6 (CYP2D6) small molecule antagonists: luciferase reporter qHTS assay (AID 1671196). Also: nearly all actives have a fitted effect of over 50% in size. Also: potency is read from the fitted curve at half-maximal effect. The essentials: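 P450-Glo format: CYP2D6 converts a proluciferin substrate to luciferin in an NADPH-driven reaction lasting 1 h at room temperature. Light output, proportional to CYP2D6 activity, reflects interference by test chemicals.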
Chain of Cytochrome P450 2D6 (Homo sapiens) (P10635 whole entry, looked up): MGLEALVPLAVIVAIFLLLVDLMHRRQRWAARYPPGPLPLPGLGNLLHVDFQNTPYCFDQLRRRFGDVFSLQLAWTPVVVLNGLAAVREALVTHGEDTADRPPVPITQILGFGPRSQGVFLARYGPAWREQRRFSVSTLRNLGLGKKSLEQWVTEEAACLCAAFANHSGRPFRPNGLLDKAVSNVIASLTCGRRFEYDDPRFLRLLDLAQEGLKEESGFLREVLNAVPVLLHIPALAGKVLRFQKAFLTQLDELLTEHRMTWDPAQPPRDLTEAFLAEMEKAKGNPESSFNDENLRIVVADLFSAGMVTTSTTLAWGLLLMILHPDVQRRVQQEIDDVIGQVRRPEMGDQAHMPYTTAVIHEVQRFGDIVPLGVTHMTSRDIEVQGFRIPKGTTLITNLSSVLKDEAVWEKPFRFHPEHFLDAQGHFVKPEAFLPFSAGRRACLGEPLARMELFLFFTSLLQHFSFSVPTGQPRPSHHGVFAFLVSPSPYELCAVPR
In general terms: Reporter assays use an easily measured gene product as a stand-in for the process of interest.

Assay [10] concerns the target Cytochrome P450 2C19 (Homo sapiens) (UniProt P33261). Briefly: Cytochrome P450 Family 2 Subfamily C Member 19 (CYP2C19) small molecule antagonists: luciferase reporter qHTS assay (AID 1671197). Also: nearly all actives have a fitted effect of over 65% in size. Also: potency is read from the fitted curve at half-maximal effect. The essentials: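 Compounds were tested on CYP2C19 activity via proluciferin conversion to luciferin. The 37C, 1 h reaction followed NADPH addition; detection reagent stopped it.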

In assay [11] the target is Cytochrome P450 2C9 (Homo sapiens) (UniProt P11712). The experiment in a line: Cytochrome P450 Family 2 Subfamily C Member 9 (CYP2C9) small molecule antagonists: luciferase reporter qHTS assay (AID 1671198). Also: nearly all actives have a fitted effect of over 50% in size. Also: potency is read from the fitted curve at half-maximal effect. The essentials: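 P450-Glo proluciferin substrate with CYP2C9 enzyme; 10 min RT preincubation, then NADPH regeneration 1 h at 37C; luciferin detection reagent 20 min RT, luminescence in relative luminescence units.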
Chain of Cytochrome P450 2C9 (Homo sapiens) (P11712 whole entry, looked up): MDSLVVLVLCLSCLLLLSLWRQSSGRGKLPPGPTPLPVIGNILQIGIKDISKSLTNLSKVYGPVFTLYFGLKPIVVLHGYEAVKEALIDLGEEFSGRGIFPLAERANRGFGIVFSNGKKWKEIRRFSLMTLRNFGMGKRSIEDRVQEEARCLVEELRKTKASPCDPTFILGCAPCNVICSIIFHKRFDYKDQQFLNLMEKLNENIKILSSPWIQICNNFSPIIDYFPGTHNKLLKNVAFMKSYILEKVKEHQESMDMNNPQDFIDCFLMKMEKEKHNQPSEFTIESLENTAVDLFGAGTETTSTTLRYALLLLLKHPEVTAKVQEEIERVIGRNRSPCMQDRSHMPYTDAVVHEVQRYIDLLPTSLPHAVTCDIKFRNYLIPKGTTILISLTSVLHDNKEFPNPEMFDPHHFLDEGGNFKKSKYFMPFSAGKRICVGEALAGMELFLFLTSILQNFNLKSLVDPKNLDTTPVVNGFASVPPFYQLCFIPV

Assay [12] has as its target Cytochrome P450 1A2 (Homo sapiens) (UniProt P05177). Briefly: Cytochrome P450 Family 1 Subfamily A Member 2 (CYP1A2) small molecule antagonists: luciferase reporter qHTS assay (AID 1671199). Also: nearly all actives have a fitted effect of over 50% in size. Also: potency is read from the fitted curve at half-maximal effect. The method, boiled down: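 Inhibition of CYP1A2 conversion of proluciferin to luciferin, detected by luminescence. Reaction run 1 h at room temperature with NADPH regeneration after brief compound preincubation.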

The target in assay [13] is Voltage-gated inwardly rectifying potassium channel KCNH2 (Homo sapiens) (UniProt Q12809). The experiment in a line: Human Ether-a-go-go-Related Gene (hERG) channel small molecule antagonists: fluorescence cell-based qHTS assay (AID 1671200). Also: nearly all actives have a fitted effect of over 50% in size. Also: potency is read from the fitted curve at half-maximal effect. The essentials: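 Read-out: thallium influx as a surrogate for potassium, tracked as fluorescence (480 nm ex/540 nm em) every second for 2 min after Stimulus Buffer addition in dye-loaded hERG-U2OS cells.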
Chain of Voltage-gated inwardly rectifying potassium channel KCNH2 (Homo sapiens) (Q12809 whole entry, looked up): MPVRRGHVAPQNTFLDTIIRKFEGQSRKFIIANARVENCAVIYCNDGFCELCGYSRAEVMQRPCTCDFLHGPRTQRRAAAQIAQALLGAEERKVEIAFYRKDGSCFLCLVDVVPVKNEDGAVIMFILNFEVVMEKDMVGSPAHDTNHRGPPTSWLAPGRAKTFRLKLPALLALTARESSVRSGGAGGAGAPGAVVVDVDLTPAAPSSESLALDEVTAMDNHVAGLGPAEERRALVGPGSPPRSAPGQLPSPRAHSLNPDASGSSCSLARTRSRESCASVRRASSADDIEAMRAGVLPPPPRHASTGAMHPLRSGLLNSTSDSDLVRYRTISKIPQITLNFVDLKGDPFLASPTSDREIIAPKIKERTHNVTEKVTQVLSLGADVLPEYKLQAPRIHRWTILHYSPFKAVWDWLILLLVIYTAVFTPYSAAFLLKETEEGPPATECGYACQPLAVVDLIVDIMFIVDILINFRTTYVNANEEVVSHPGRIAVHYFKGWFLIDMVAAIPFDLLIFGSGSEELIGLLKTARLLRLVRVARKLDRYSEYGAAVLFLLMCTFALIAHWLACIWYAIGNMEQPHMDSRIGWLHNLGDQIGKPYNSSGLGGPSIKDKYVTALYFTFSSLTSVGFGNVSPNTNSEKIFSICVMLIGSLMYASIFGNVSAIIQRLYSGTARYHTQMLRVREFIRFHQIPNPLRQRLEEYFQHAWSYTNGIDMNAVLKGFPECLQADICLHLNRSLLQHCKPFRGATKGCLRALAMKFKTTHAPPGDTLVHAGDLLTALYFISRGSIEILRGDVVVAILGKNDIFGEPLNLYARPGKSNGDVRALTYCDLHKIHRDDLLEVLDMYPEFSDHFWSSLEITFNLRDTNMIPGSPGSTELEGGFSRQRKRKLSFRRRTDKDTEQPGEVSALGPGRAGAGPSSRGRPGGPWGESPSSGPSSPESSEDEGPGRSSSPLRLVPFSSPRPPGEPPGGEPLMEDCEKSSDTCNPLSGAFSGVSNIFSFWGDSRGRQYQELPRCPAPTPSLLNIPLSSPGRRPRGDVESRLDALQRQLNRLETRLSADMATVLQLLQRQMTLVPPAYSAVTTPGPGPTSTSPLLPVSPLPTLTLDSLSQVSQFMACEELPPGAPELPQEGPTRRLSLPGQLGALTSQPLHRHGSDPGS
A general note: Block of hERG is tested as a sign of cardiac risk.

In assay [14] the target is Cytochrome P450 3A4 (Homo sapiens) (UniProt P08684). The experiment in a line: Cytochrome P450 Family 3 Subfamily A Member 4 (CYP3A4) small molecule antagonists: luciferase reporter qHTS assay (AID 1671201). Also: nearly all actives have a fitted effect of over 50% in size. Also: potency is read from the fitted curve at half-maximal effect. The method, boiled down: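 Luminescent readout (RLU) proportional to CYP3A4 activity, from luciferin generated off a proluciferin substrate. Enzyme–substrate mix plus compound 10 min at room temp, NADPH regeneration 1 h, detection reagent 20 min.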
Chain of Cytochrome P450 3A4 (Homo sapiens) (P08684 whole entry, looked up): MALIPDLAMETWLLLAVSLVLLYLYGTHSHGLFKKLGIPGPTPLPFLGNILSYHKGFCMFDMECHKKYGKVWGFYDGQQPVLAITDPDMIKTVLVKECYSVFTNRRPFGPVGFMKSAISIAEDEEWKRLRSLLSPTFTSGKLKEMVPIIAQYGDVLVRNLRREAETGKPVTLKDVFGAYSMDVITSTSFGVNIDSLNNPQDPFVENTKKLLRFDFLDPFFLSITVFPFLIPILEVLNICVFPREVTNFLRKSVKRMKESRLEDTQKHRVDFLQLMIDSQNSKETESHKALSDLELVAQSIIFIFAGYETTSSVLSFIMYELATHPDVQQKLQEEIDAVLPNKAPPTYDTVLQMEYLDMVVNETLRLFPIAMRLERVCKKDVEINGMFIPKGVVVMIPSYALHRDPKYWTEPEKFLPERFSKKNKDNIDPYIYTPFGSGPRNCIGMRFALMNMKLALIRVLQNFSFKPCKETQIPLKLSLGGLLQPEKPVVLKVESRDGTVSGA

The nature of assay [15]: Caspase-3/7 induction in HepG2 cells by small molecules, qHTS cell viability counter screen (AID 1346981). Also: nearly all actives have a fitted effect of over 30% in size. Also: potency is read from the fitted curve at half-maximal effect. The essentials:
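Steps: seed 2,000 HepG2 cells per well; incubate 5 hr at 37 C; pin-add compounds in DMSO; incubate 16 hr; add CellTiter-Fluor; after 1 hr at 37 C and 5% CO2, read fluorescence.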

Inconclusive results are not listed. The source made the active and inactive calls. Unless noted, calls follow the shape of the dose curve; as a rule, active = well fitted curve in the direction sought with a large enough effect in the repeat runs; inconclusive = weak or mixed curves; inactive = no such curve, though single readings can be large; an effect the other way counts as inactive or inconclusive.

Chain of Acetylcholinesterase (Homo sapiens) (P22303 whole entry, looked up): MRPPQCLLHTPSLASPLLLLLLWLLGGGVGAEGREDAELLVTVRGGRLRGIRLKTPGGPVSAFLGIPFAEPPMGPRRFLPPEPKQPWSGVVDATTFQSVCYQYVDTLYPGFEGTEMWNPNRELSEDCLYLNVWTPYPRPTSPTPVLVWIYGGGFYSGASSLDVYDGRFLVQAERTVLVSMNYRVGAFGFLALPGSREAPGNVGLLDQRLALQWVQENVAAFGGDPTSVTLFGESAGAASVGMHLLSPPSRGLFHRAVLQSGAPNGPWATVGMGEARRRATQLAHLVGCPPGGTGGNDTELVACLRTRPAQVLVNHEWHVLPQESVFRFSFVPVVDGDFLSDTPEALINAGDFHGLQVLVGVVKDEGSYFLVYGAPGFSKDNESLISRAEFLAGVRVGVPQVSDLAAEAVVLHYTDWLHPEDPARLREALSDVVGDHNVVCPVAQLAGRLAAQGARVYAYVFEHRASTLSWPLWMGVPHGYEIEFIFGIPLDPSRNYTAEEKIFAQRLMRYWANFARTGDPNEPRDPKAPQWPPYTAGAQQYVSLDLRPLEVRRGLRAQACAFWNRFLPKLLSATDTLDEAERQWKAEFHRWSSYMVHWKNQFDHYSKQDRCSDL
Chain of Cytochrome P450 2C19 (Homo sapiens) (P33261 whole entry, looked up): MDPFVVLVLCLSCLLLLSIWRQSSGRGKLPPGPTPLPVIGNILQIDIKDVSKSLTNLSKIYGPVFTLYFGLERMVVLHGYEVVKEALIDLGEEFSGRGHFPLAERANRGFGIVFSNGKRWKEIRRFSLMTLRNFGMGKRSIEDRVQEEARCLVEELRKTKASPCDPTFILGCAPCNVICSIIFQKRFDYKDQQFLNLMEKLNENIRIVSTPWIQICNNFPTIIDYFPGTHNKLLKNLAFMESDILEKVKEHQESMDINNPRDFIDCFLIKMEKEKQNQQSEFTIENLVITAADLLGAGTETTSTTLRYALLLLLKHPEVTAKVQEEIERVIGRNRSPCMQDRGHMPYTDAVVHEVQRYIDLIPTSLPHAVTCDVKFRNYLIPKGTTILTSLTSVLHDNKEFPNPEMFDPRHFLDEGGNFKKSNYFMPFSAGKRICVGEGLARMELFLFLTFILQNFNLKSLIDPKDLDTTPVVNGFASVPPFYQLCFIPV
Chain of Cytochrome P450 1A2 (Homo sapiens) (P05177 whole entry, looked up): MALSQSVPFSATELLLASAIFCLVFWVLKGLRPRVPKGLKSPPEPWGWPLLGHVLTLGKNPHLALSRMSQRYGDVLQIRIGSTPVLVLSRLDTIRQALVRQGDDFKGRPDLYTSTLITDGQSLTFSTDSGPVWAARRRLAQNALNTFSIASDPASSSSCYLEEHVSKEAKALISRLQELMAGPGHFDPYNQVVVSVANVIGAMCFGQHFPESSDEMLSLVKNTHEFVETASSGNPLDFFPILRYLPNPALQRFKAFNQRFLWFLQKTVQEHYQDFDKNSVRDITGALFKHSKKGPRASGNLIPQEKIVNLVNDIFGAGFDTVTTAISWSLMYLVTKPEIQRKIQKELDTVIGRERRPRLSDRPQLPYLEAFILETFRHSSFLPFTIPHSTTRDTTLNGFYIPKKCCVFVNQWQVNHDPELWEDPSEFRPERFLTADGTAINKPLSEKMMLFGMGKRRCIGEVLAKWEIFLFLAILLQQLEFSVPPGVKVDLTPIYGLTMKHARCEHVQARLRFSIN

In the case of `Cc1ccccc1CCl`, the Potency result in assay [1], in assay [2], in assay [3], in [4], in [5] and in assay [6] was “inactive” each time. The Potency entry in assay [7], in assay [8], in assay [9], in assay [10], in assay [11] and in assay [12] was “inactive” throughout. In addition, the Potency result in assay [13] and in assay [14] was “inactive” in each case.
On to `O=[N+]([O-])c1cc(C(F)(F)F)cc([N+](=O)[O-])c1Cl`, for which the Potency result in assay [1], in assay [3], in assay [5], in [6], in [7] and in assay [8] was “inactive” throughout. In addition, the Potency entry in [13] and in assay [14] was “inactive” each time. The Potency was 68.9 µM (active) in [2]; 61.4 µM (active) in assay [15]; 17.9 µM (active) in [9]; 40.1 µM (active) in [10]; 17.9 µM (active) in assay [11].
Turning to `COP(=S)(OC)Oc1ccc([N+](=O)[O-])cc1Cl`, the Potency entry in assay [1], in assay [3], in [4], in assay [5], in [6] and in assay [7] was “inactive” in each case. Also, the Potency entry in [8], in [9] and in assay [13] was “inactive” in each case. Moreover, the Potency was 68.6 µM (active) in assay [2]; 39.9 µM (active) in assay [10]; 20 µM (active) in assay [11]; 22.4 µM (active) in assay [12]; 6.33 µM (active) in assay [14].
As to `CCCCCC[N+](=O)[O-]`, the Potency result in [1], in assay [2], in assay [3], in assay [15] and in assay [13] was “inactive” in each case.
In the case of `CCC(Cl)CCl` (stereo not given), the Potency result in [1], in assay [2], in assay [3], in assay [15], in assay [4] and in assay [7] was “inactive” in each case. Further, the Potency result in [8], in [9], in assay [10], in assay [11], in assay [12] and in assay [13] was “inactive” each time. Further, the Potency result in assay [14] was “inactive”.
For the compound `O=Cc1ccc2c(c1)OCO2`, the Potency entry in assay [1], in assay [2], in [3], in assay [15], in assay [5] and in assay [6] was “inactive” throughout. Further, the Potency entry in [7], in assay [8], in assay [9], in assay [10], in assay [13] and in [14] was “inactive” throughout. The Potency in [12] is 31.3 µM (active).
`Cl/C=C\Cl`: the Potency entry in [1], in [2], in assay [3], in [4], in assay [5] and in [6] was “inactive” each time. Moreover, the Potency entry in [7], in [8], in assay [9], in assay [10], in assay [11] and in [12] was “inactive” in each case. Also, the Potency result in assay [13] and in [14] was “inactive” each time.
As to `COC(=O)c1cncn1C(C)c1ccccc1` (stereo not given), the Potency entry in [1], in assay [2], in assay [3], in assay [4], in [5] and in assay [6] was “inactive” each time. The Potency entry in [7], in [8], in assay [12] and in assay [13] was “inactive” in each case. Further, the Potency in [9] is 8.71 µM (active); in assay [10] it was 3.89 µM (active); in assay [11], 27.5 µM (active); in assay [14], 0.309 µM (active).
For the compound `CCOC(=O)COc1cc(-c2nn(C)c(OC(F)F)c2Cl)c(F)cc1Cl`, the Potency result in [1], in [2], in assay [3], in [15], in [7] and in assay [8] was “inactive” throughout. Further, the Potency is 31.7 µM (active) in assay [10], 6.33 µM (active) in assay [11], 1.78 µM (active) in assay [12] and 34.7 µM (active) in assay [13].
